# Test results as given in the supplement of paper PMC9399229.
# Counter-ions that a name gives are not always drawn. Whole data set: some 1,900 compounds, median “relative cell viability (CellTiter-Glo), compound plus cabozantinib, relative to the cabozantinib arm (arm median 1.05; reference not stated)” near 1.1, cut for the lowest 2% near 0.15. The list comes from a sample in which the lowest values are over-represented; it also holds similar structures and randomly drawn compounds.
# Test system: Hep3B
# Assay: relative cell viability (CellTiter-Glo), compound plus cabozantinib, relative to the cabozantinib arm (arm median 1.05; reference not stated) (fraction); higher = more viable cells (less growth inhibition)
# Details: cabozantinib 2 µM; 4 days
row,SMILES,relative cell viability
1,O=C1c2c(O)ccc(O)c2C(=O)c2c(NCCNCCO)ccc(NCCNCCO)c21 [Mitoxantrone],0.0306
2,COc1cc([C@@H]2c3cc4c(cc3[C@@H](O[C@@H]3O[C@@H]5CO[C@@H](c6cccs6)O[C@H]5[C@H](O)[C@H]3O)[C@H]3COC(=O)[C@H]23)OCO4)cc(OC)c1O [Teniposide],0.104
3,COc1cc([C@@H]2c3cc4c(cc3[C@@H](O[C@@H]3O[C@@H]5CO[C@@H](C)O[C@H]5[C@H](O)[C@H]3O)[C@H]3COC(=O)[C@H]23)OCO4)cc(OC)c1O [Etoposide],0.923
4,O=C(O)CC1CC(c2ccccc2)=NO1 (centres undefined),1.1
5,CC(C(O)c1ccc(O)cc1)N1CCC(Cc2ccccc2)CC1 (centres undefined) [Ifenprodil Tartrate],1.13
6,CS(=O)(=O)CCNCc1ccc(-c2ccc3ncnc(Nc4ccc(OCc5cccc(F)c5)c(Cl)c4)c3c2)o1 [Lapatinib],0.971
7,CS(=O)(=O)CCNCc1ccc(-c2ccc3ncnc(Nc4ccc(OCc5cccc(F)c5)c(Cl)c4)c3c2)o1,1.03
8,CCS(=O)(=O)Nc1ccc2c(c1)/C(=C(/Nc1ccc(CN3CCCCC3)cc1)c1ccccc1)C(=O)N2 [Hesperadin],0.123
9,COC(=O)c1ccc2c(c1)NC(=O)/C2=C(\Nc1ccc(N(C)C(=O)CN2CCN(C)CC2)cc1)c1ccccc1 [Nintedanib (BIBF 1120)],0.806
10,CN(C)Cc1cccc(N/C(=C2\C(=O)Nc3cc(C(N)=O)ccc32)c2ccccc2)c1,0.924
11,O=C1NCC2(CCN(CCc3ccccc3)CC2)O1 [Fenspiride HCl],1.16
12,CC(C)[C@H](C(=O)Nc1ccc(C(=O)NO)cc1)c1ccccc1,0.142
13,CC(=O)Nc1ccc(C(=O)Nc2ccccc2N)cc1 [CI994 (Tacedinaline)],1.14
14,CCCCN(Cc1ccc(C(=O)NO)cc1)C(=O)Nc1ccccc1 [Nexturastat A],0.953
15,CC(C(=O)O)c1ccc2c(c1)Cc1cccnc1O2 (centres undefined) [Pranoprofen],1
16,COc1cc(N2CCC(N)CC2)ccc1Nc1ncc(Cl)c(-c2c[nH]c3ccccc23)n1,0.119
17,CCOc1cc(N2CCC(O)CC2)ccc1Nc1ncc2c(n1)N(C)c1ccccc1C(=O)N2C,1.09

row,SMILES,relative cell viability
1,CNC(=O)c1ccccc1Nc1nc(Nc2ccc(N3CCOCC3)cc2OC)ncc1Cl,0.155
2,CC/C(=C(/CC)c1ccc(O)cc1)c1ccc(O)cc1 [Diethylstilbestrol],1.21
3,CCCCNc1ncc(C(=O)NCc2ccc(-n3ccnc3)cc2)c(NC2CCC(O)CC2)n1 (centres undefined),0.996
4,Cc1cc(C#N)cc(C)c1Oc1nc(Nc2ccc(C#N)cc2)nc(N)c1Br [Etravirine (TMC125)],1.23
5,COc1cc(-c2cc(-c3ccc(N4CCNCC4)cc3)cnc2C)cc(OC)c1OC,1.01
6,COc1ccc(-c2cnc3c(-c4cccc5ncccc45)cnn3c2)cc1,1.08
7,c1cc(-c2cnn3cc(-c4ccc(N5CCNCC5)cc4)cnc23)c2cccnc2c1,0.148
8,CS(=O)(=O)N1CCc2c(-c3cnc(N)nc3)nc(N3CCOCC3)nc21,0.228
9,CNC(=O)c1ccccc1Nc1cc(Nc2ccc(N3CCOCC3)cc2OC)ncc1C(F)(F)F,1.05
10,CCCCCCCCCCCC[N+](C)(C)CCOc1ccccc1 [Domiphen Bromide],1.02
11,Cc1[nH]c2ccccc2c1CCNCc1ccc(/C=C/C(=O)NO)cc1 [Panobinostat (LBH589)],0.108
12,Cc1[nH]c2ccccc2c1CCNC(=O)c1cccs1,1.18
13,Cc1ccc([N+](=O)[O-])cc1S(=O)(=O)N(C)/N=C/c1cnc2ccc(Br)cn12,0.113
14,CCN(CC)C(=S)SSC(=S)N(CC)CC [Disulfiram],0.0898
15,Oc1ncnc2[nH]ncc12 [Allopurinol],0.992
16,CC(C)[C@H]1CC[C@H](C(=O)N[C@H](Cc2ccccc2)C(=O)O)CC1 [Nateglinide],1.13
17,CC(C)(C)c1nc(-c2cccc(NS(=O)(=O)c3c(F)cccc3F)c2F)c(-c2ccnc(N)n2)s1,0.993
